Laboratory results: PubChem BioAssay (EPA / NIEHS)
Records with an inconclusive call do not appear. Active and inactive are the calls of the source. Rule for the calls, unless noted: active = hit-call score of the fitted dose curve at least 0.9, where 1 is the maximum; inconclusive = response in the unintended direction; inactive = score below 0.9.

How the values were obtained:
[1] = target: Bile acid receptor (Homo sapiens) (UniProt Q96RI1); experiment: ATG_FXR_TRANS: Attagene TRANS-FACTORIAL HepG2 Assay for Farnesoid X Receptor (FXR) (AID 2282979); settings: HepG2 Attagene TRANS FXR-GAL4 reporter transcription;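 note: hits raise reporter mRNA above DMSO so AC50 marks FXR activation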
Procedure, shortened: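 Transient transfection of HepG2 with multiplexed GAL4-UAS reporter units; exogenous FXR-GAL4 chimera. Dose 24 h → TriZol RNA → oligo(dT) RT → PCR, 6-FAM primer extension, HpaI cut → CE. Gain vs DMSO.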

[2] = target: Oxysterols receptor LXR-beta (Homo sapiens) (UniProt P55055); experiment: ATG_LXRb_TRANS: Attagene TRANS-FACTORIAL HepG2 Assay for human Liver X Receptor beta (LXRb) (AID 2282981); settings: HepG2 Attagene TRANS GAL4-LXRb reporter, mRNA
Procedure, shortened: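 Cells: HepG2, transiently transfected with GAL4-UAS reporter units plus LXRb-Gal4 fusion. Treatment: 24 h. Detection: reporter mRNA by RT-PCR, 6-FAM labelling, HpaI digestion, capillary electrophoresis.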

[3] = target: Hepatocyte nuclear factor 4-alpha (Homo sapiens) (UniProt P41235); experiment: ATG_HNF4a_TRANS: Attagene TRANS-FACTORIAL HepG2 Assay for human Hepatocyte Nuclear Factor 4 alpha (HNF4a) (AID 2282982); settings: HepG2 HNF4a transactivation reporter, mRNA readout
Procedure, shortened: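 Transfected HepG2 reporter cells are dosed for 24 h; reporter RNA is reverse-transcribed, amplified, fluorescently labelled and HpaI-digested before CE sizing. Positive-direction fit against DMSO.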

[4] = ATG_M_06_TRANS: Attagene TRANS-FACTORIAL HepG2 Assay for M06 Transcription Factor (Internal Marker) (AID 2282983); settings: HepG2 Attagene TRANS M06 internal marker reporter;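 note: reporter transcript level by RT-PCR then capillary electrophoresis fluorescence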
Procedure, shortened: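 Transfect HepG2 with MRTUs → dose compounds 24 h → isolate RNA, oligo(dT) RT → PCR with reporter primers → 6-FAM primer extension → HpaI digest → CE fragment analysis. Positive direction vs DMSO.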

[5] = ATG_M_32_TRANS: Attagene TRANS-FACTORIAL HepG2 Assay for M32 Transcription Factor (Internal Marker) (AID 2282984); settings: HepG2 Attagene TRANS M32 internal marker reporter
Procedure, shortened: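 Using transiently transfected HepG2 cells exposed to test chemicals for 24 h, reporter transcripts are converted to labelled cDNA fragments and quantified by capillary electrophoresis. DMSO defines the activity baseline.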

[6] = target: Nuclear receptor subfamily 4 group A member 2 (Homo sapiens) (UniProt P43354); experiment: ATG_NURR1_TRANS: Attagene TRANS-FACTORIAL HepG2 Assay for human Nuclear Receptor Related Protein 1 (NURR1) (AID 2282985); settings: HepG2 Attagene TRANS reporter, mRNA readout
Procedure, shortened: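 Cells: HepG2, transiently transfected. Exposure: 24 h. Detection: fluorescence of labelled RT-PCR products separated by capillary electrophoresis; upward fit versus DMSO.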

[7] = target: Transcriptional activator Myb (Homo sapiens) (UniProt P10242); experiment: ATG_Myb_CIS: Attagene CIS-FACTORIAL HepG2 Assay for human Myeloblastosis (Myb) Proto-Oncogene Transcription Factor (AID 2282986; active = hit-call score of the fitted dose curve at least 0.9, where 1 is the maximum; inactive = score below 0.9); settings: HepG2 Attagene CIS-FACTORIAL Myb reporter transcription; actives raise or lower the signal
Procedure, shortened: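 In this HepG2 transient-transfection format, cis-regulated reporter mRNA is quantified 24 h post-dosing by RT-PCR with capillary electrophoresis, fitted bidirectionally to DMSO baseline.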

[8] = target: Nuclear respiratory factor 1 (Homo sapiens) (UniProt Q16656); experiment: ATG_NRF1_CIS: Attagene CIS-FACTORIAL HepG2 Assay for human Nuclear Respiratory Factor 1 (NRF1) Orphan Gene (AID 2282987; active = hit-call score of the fitted dose curve at least 0.9, where 1 is the maximum; inactive = score below 0.9); settings: HepG2 NRF1 cis-element reporter, Attagene multiplex; actives raise or lower the signal
Procedure, shortened: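 Using DMSO as baseline, gain- or loss-of-signal was fitted for reporter mRNA levels in HepG2 cells transiently transfected with cis-regulated reporter units. Samples were taken 24 h after dosing and read by RT-PCR with capillary electrophoresis.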

[9] = target: Oxysterols receptor LXR-alpha (Homo sapiens) (UniProt Q13133); experiment: ATG_LXRa_TRANS: Attagene TRANS-FACTORIAL HepG2 Assay for human Liver X Receptor alpha (LXRa) (AID 2282980); settings: HepG2 Attagene TRANS reporter, LXRa transactivation
Procedure, shortened: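 Transfect HepG2 with GAL4-UAS multiplex reporter constructs (TRANS format, chimeric receptor-GAL4); treat 24 h; extract RNA, reverse-transcribe, PCR-amplify, FAM-label, HpaI-digest; resolve fragments by capillary electrophoresis. Upward response vs DMSO.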

Measured: AC50

Sequence of Nuclear receptor subfamily 4 group A member 2 (Homo sapiens) (P43354 whole entry, looked up): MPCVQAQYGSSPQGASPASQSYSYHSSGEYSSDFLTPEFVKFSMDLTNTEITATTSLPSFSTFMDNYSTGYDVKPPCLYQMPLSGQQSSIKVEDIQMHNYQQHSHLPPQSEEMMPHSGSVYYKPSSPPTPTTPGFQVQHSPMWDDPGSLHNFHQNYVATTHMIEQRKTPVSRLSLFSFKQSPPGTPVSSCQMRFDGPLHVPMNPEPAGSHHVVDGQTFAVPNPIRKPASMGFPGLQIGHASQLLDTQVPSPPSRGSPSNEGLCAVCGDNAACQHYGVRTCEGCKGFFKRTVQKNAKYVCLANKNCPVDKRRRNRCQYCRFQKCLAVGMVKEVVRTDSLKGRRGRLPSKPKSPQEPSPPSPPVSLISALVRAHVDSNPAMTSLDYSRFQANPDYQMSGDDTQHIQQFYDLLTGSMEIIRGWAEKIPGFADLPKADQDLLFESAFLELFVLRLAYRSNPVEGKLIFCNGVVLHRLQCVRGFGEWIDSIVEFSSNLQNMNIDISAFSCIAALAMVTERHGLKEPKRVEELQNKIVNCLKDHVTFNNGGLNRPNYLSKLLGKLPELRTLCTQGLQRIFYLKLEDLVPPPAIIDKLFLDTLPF
Sequence of Hepatocyte nuclear factor 4-alpha (Homo sapiens) (P41235 whole entry, looked up): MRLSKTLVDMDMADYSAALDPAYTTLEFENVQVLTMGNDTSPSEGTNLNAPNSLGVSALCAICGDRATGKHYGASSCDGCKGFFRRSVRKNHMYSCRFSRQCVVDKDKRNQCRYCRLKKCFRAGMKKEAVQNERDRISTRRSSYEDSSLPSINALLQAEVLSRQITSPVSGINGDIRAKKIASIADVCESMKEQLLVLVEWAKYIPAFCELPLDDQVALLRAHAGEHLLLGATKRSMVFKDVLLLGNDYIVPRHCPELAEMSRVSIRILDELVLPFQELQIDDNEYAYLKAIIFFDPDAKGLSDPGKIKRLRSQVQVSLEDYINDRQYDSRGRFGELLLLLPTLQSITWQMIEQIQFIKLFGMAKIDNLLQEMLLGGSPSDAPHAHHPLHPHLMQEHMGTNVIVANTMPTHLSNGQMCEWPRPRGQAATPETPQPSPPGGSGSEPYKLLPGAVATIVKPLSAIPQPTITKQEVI
Sequence of Transcriptional activator Myb (Homo sapiens) (P10242 whole entry, looked up): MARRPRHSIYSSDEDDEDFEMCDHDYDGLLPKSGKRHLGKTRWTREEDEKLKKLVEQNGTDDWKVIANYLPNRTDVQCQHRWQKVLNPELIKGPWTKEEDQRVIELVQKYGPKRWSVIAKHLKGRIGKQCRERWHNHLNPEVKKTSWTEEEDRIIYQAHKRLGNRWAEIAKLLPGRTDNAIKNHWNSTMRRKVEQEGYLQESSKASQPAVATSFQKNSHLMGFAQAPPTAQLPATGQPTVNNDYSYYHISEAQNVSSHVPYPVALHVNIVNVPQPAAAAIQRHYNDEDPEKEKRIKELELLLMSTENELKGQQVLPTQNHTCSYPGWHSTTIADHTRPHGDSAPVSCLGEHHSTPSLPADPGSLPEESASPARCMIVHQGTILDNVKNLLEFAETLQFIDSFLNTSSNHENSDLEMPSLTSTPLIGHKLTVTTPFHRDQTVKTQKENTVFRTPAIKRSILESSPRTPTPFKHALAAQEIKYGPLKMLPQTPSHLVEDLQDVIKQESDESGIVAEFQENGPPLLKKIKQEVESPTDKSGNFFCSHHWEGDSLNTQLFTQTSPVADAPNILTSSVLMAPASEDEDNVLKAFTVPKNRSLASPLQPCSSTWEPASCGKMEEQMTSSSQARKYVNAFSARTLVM
Sequence of Oxysterols receptor LXR-beta (Homo sapiens) (P55055 whole entry, looked up, the tested form may be a part): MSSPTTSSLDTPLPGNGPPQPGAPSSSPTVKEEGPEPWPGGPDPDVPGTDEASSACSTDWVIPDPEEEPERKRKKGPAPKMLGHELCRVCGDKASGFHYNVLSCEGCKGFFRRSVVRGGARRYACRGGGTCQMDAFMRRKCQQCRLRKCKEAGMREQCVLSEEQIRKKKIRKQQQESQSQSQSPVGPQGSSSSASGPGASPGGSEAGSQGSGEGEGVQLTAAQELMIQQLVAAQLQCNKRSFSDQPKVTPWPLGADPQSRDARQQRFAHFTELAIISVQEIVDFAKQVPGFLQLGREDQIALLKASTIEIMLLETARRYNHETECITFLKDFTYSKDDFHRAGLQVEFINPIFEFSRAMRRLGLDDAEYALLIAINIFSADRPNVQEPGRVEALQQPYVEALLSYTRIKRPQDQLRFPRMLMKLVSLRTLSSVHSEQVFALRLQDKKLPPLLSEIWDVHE
Sequence of Bile acid receptor (Homo sapiens) (Q96RI1 whole entry, looked up, the tested form may be a part): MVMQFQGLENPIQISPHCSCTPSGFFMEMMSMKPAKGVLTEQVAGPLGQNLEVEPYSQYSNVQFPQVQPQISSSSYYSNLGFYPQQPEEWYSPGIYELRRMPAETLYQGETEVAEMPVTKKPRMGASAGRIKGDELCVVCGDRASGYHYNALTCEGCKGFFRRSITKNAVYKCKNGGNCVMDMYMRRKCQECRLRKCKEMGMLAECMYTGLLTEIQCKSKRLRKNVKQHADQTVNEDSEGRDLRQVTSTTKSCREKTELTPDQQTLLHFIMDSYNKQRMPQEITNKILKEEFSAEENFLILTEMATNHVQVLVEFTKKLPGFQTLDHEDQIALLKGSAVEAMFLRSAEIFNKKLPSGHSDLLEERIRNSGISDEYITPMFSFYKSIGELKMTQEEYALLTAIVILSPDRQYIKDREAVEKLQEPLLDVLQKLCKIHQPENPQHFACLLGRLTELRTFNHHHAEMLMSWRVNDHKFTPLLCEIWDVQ
Sequence of Nuclear respiratory factor 1 (Homo sapiens) (Q16656 whole entry, looked up): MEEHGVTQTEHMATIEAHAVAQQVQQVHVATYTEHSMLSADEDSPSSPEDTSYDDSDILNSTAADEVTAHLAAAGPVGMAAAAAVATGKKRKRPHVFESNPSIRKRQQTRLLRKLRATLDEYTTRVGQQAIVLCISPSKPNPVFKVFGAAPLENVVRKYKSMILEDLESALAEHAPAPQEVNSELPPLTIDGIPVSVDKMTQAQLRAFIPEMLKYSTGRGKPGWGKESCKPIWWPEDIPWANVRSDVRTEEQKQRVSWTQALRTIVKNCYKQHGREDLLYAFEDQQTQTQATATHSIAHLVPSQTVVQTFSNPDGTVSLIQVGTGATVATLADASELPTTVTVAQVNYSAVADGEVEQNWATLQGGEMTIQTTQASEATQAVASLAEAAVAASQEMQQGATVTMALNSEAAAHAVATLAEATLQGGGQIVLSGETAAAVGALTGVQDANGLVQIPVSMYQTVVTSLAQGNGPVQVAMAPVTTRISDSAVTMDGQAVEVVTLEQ
Sequence of Oxysterols receptor LXR-alpha (Homo sapiens) (Q13133 whole entry, looked up, the tested form may be a part): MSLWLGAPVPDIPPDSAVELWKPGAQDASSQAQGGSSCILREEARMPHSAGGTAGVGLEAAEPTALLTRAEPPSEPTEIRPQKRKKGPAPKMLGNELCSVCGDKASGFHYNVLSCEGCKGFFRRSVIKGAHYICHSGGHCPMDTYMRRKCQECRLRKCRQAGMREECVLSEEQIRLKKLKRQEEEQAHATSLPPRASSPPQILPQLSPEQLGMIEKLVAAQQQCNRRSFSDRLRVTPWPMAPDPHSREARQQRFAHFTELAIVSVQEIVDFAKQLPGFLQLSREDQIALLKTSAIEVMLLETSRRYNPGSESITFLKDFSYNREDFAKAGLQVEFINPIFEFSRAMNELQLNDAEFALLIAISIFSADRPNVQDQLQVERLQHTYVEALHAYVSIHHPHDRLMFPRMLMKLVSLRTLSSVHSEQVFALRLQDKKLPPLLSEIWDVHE

CCOC(=O)CC
not listed: [9]
inactive: all other assays above

C(=CC=Nc1ccccc1)C=CNc1ccccc1
not listed: [1]
inactive: all other assays above

CCC(Cc1ccccc1)(C(=O)c1ccc(N2CCOCC2)cc1)N(C)C (centres undefined)
active: [9] 23.3 µM | [2] 27.5 µM | [6] 41 µM
inactive: [1] | [5] | [7]

COC(=O)c1sccc1S(N)(=O)=O
inactive: [1] | [4] | [6] | [7] | [8]

CC=C1CC2C=CC1C2 (centres undefined)
not listed: [1] | [3] | [4]
inactive: all other assays above

CC=CC(F)(F)C(F)(F)C(F)(F)F
not listed: [1] | [7] | [8]
inactive: all other assays above

COCCCOCCCOC
inactive: [9] | [2] | [3] | [8]

CCCCCCCCCCC=CC#N
inactive: [1] | [9] | [6] | [7] | [8]

C=CCCCCCCCCC(=O)OCCCC
not listed: [4] | [9]
inactive: all other assays above

CC(C)c1ccc2c(C(C)C)cc(C(C)C)c(S(=O)(=O)O)c2c1
inactive: [1] | [5] | [7] | [8]
active: [6] 48 µM

NC(=O)c1ccccc1O
inactive: [1] | [2] | [3] | [4] | [8]

CC(C)(C)c1ccc(-c2ccc(C(C)(C)C)cc2)cc1
not listed: [1] | [6]
inactive: all other assays above

C1=Cc2ccccc2C1
not listed: [1] | [5] | [6]
inactive: all other assays above

CC(C)COC(=O)C=Cc1ccccc1
not listed: [3] | [5] | [7]
inactive: all other assays above

CC[C@H]1OC(=O)[C@H](C)[C@@H](O[C@H]2C[C@@](C)(OC)[C@@H](O)[C@H](C)O2)[C@H](C)[C@@H](O[C@@H]2O[C@H](C)C[C@H](N(C)C)[C@H]2O)[C@](C)(O)C[C@@H](C)C(=NOCOCCOC)[C@H](C)[C@@H](O)[C@]1(C)O
inactive: [1] | [2] | [3] | [6] | [7]

N[C@H]1C(O)O[C@H](CO)[C@H](O)[C@@H]1O (some centres undefined)
inactive: [9] | [2] | [4] | [7] | [8]

CC1=CC[C@H]2C[C@@H]1C2(C)C
inactive: [9] | [2] | [5] | [6] | [8]

COC(=O)c1ccc2cc(C(=O)OC)ccc2c1
not listed: [1]
inactive: all other assays above

CC/C=C\C/C=C\C/C=C\CCCCCCCC(=O)O
not listed: [1] | [3] | [6]
inactive: all other assays above

CCCCCCC(O)CO (centres undefined)
not listed: [2] | [5] | [8]
inactive: all other assays above

CCO[Si](CCCN=C=O)(OCC)OCC
not listed: [1]
inactive: all other assays above

CCN(Cc1cccc(S(=O)(=O)O)c1)c1ccc(C(=C2C=CC(=[N+](CC)Cc3cccc(S(=O)(=O)[O-])c3)C=C2)c2ccccc2)cc1
not listed: [1] | [8]
inactive: all other assays above

CN(C)c1ccc(C(=N)c2ccc(N(C)C)cc2)cc1
active: [5] 106 µM
not listed: [1] | [8]
inactive: all other assays above

C[Si](C)(CCCN)O[Si](C)(C)CCCN
inactive: [2] | [4] | [5] | [7] | [8]

O=CN1CCCCC1
inactive: [2] | [5] | [6] | [8]

Cc1cccc(OCCOc2cccc(C)c2)c1
inactive: [2] | [5] | [7] | [8]

O=C(OCC1CCC2OC2C1)C1CCC2OC2C1 (centres undefined)
inactive: [2] | [4] | [6] | [7]

O=C1CCCC(=O)O1
inactive: [2] | [3] | [4] | [7] | [8]

Clc1nc2ccccc2s1
not listed: [1] | [2] | [9]
inactive: all other assays above

CC(=O)Oc1ccc(C(C)=O)cc1
inactive: [2] | [5] | [6]

Nc1ncn([C@@H]2O[C@H](CO)[C@@H](O)[C@H]2O)c(=O)n1
inactive: [2] | [5] | [6] | [7] | [8]

[Cl][Nd]([Cl])[Cl]
not listed: [1] | [4] | [9]
inactive: all other assays above

Cc1cc(O)c(Cl)c(C)c1Cl
inactive: [2] | [3] | [4] | [7] | [8]

COC(=O)c1c(C)cc(O)c(C)c1O
inactive: [2] | [4] | [5] | [7] | [8]

OC1CCCC1
inactive: [2] | [4] | [6] | [7] | [8]

O=Cc1ccc(CO)o1
not listed: [1] | [2] | [9]
inactive: all other assays above

Cn1c([N+](=O)[O-])cnc1COC(N)=O
inactive: [2] | [6] | [7] | [8]

CCN(CC#N)c1cccc(C)c1
not listed: [1] | [5] | [9]
inactive: all other assays above

N#[N+]c1ccc2c(S(=O)(=O)[O-])cccc2c1O
not listed: [1] | [4] | [9]
inactive: all other assays above

OCCN(CCO)c1ccccc1
inactive: [2] | [4] | [6] | [7] | [8]

O=C(O)c1ccccc1Nc1cccc(C(F)(F)F)c1
inactive: [2] | [4] | [5] | [8]

Cc1c(C)c([N+](=O)[O-])c(C(C)(C)C)c([N+](=O)[O-])c1C
active: [6] 9.67 µM
inactive: [2] | [4] | [7] | [8]

c1ccc(CNCc2ccccc2)cc1
inactive: [2] | [4] | [7] | [8]

Cc1ccc2oc(=O)ccc2c1
not listed: [1] | [4] | [9]
inactive: all other assays above

Cc1ccc(C(C)(C)C)cc1
not listed: [1] | [3] | [9]
inactive: all other assays above

C=COCCCC
inactive: [2] | [7] | [8]

CN(C)c1ccc(N=Nc2ccccc2C(=O)O)cc1
inactive: [2] | [4] | [6] | [8]

CC(C)(C)C(=O)CCc1ccc(Cl)cc1
inactive: [2] | [4] | [5] | [6] | [8]

COc1c2ccoc2cc2oc(=O)ccc12
not listed: [1] | [5] | [9]
inactive: all other assays above

ON(Cc1ccccc1)Cc1ccccc1
inactive: [2] | [5] | [7] | [8]

O=C(C(Cl)Cl)N1CCOC12CCCCC2
inactive: [2] | [3] | [5] | [7] | [8]

C=C(C)[C@H]1CC=C(C)CC1
inactive: [2] | [4] | [6] | [7] | [8]

CC(C)(c1cc(Br)c(OCCO)c(Br)c1)c1cc(Br)c(OCCO)c(Br)c1
inactive: [2] | [3] | [5] | [7]
active: [6] 21.5 µM | [8] 46.7 µM

[Cl][Bi]([Cl])([c]1ccccc1)([c]1ccccc1)[c]1ccccc1
not listed: [1] | [4] | [9]
inactive: all other assays above

CCCCCCCCCCCCCOP(=O)(O)O
inactive: [2] | [7]

O=S(=O)(O)c1ccc2cc(O)c(S(=O)(=O)O)cc2c1
inactive: [2] | [5] | [7] | [8]

FC(F)=C(F)OC(F)(F)C(F)(F)C(F)(F)F
inactive: [2] | [6] | [7] | [8]

Cc1cccc(C(=O)O)c1
inactive: [2] | [4] | [5] | [7] | [8]

COc1ccc(NC(C)=O)cc1N
inactive: [2] | [4] | [6] | [8]

C[C@]12C=CC(=O)C=C1CC[C@@H]1[C@@H]2[C@@H](O)C[C@@]2(C)[C@H]1CC[C@]2(O)C(=O)CO
inactive: [2] | [4] | [6] | [7] | [8]

CC(C)=CCC[C@H](C)CCO
inactive: [2] | [3] | [4] | [6] | [8]

c1c[nH]cn1
inactive: [3]

O=C1OC(=O)c2cc(Oc3ccc4c(c3)C(=O)OC4=O)ccc21
inactive: [2] | [3] | [4] | [7] | [8]
